This passage reports z-score and composite z-score results from PubChem BioAssay.

Calls of active or inactive are those of the source. Unless noted, no rule for the calls is given here.

Test [1] is described as follows: resazurin metabolic signal in HepG2 cells – cell-based, resazurin fluorescence, 24 h, PK04 Diversity Set, profiling panel (AID 1172). Also: test concentration not given here. The following applies: HepG2 viability, higher = more signal. For orientation: The colour change of resazurin is a common sign of viable cells or microbes.
A short description of test [2]: budding yeast growth changes without added modifier – OD600, strain BY4716, 24 h, basal condition, primary screen (AID 1173). The note with it: S. cerevisiae BY4716 growth, OD600, 24 h; higher = more signal, called active from +8 up or from −8 down.
Test [3] can be described thus: viability profiling in MM1S myeloma cells – cell-based, resazurin fluorescence, basal, 24 h, PK04 Diversity Set, profiling panel (AID 1174).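 Also: MM1S multiple myeloma cell line; test concentration not given here.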 The following applies: higher = more signal, called active from +8 up or from −8 down.
Test [4] has as its target Dihydroorotate dehydrogenase (quinone), mitochondrial (Plasmodium falciparum (isolate 3D7)) (UniProt Q08210). Briefly: inhibition of P. falciparum DHODH – biochemical, C-terminal His tag, absorbance 600 nm, primary screen (AID 1175).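 Also: recombinant parasite enzyme with a five histidine tag at its C terminus; test concentration not given here.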 The following applies: PfDHODH enzyme, DCIP absorbance 600 nm; higher = more signal, called active from +8 up or from −8 down.
Test [5] in a line: inhibition of PAO1 biofilm formation – strain PAO1, LB-PBS medium, absorbance 600 nm, primary screen (AID 1176). Also: test concentration not given here. The note with it: P. aeruginosa PAO1 growth/biofilm, A600, 12 h; higher = more signal.
A short description of test [6]: growth modulation of vineyard yeast isolate – strain RM11-1a, OD600, basal, 24 h, primary screen (AID 1177).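 Also: cultures grown under basal conditions with no added stressor; test concentration not given here.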 The note with it: S. cerevisiae RM11-1a growth, OD600, 24 h; higher = more signal, called active from +8 up or from −8 down.
Test [7] in a line: growth of efflux-deficient E. coli DRC39 – strain DRC39, OD650, 24 h, E. coli filamentation inducers, primary screen (AID 1178).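 Also: growth measured as culture turbidity by optical density at 650 nm; test concentration not given here.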 The following applies: E. coli DRC39 acrAB, higher = more signal, called active from +8 up or from −8 down.
Test [8] in a line: growth of efflux-deficient E. coli DRC39 – strain DRC39, OD650, 48 h, E. coli filamentation inducers, primary screen (AID 1179).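 Also: screen aims at cell division blockers that make cells filament.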 The note with it: E. coli DRC39 delta-acrAB growth, higher = more signal, called active from +8 up or from −8 down.
Test [9] in a line: viability profiling in RPMI8226 myeloma cells – cell-based, resazurin fluorescence, basal, 24 h, PK04 Diversity Set, profiling panel (AID 1180).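 Also: RPMI8826 multiple myeloma cell line at 5000 cells per well; test concentration not given here.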 The following applies: higher = more signal.
For test [10], the target named is E3 ubiquitin-protein ligase XIAP (Homo sapiens) (UniProt P98170). Briefly: small molecules binding XIAP protein – biophysical, small-molecule microarray, fluorescence 635 nm, primary screen (AID 1181).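 Also: score merges 667 nm emission and signal to noise over triplicate slides.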 The following applies: higher = more signal.
Chain of E3 ubiquitin-protein ligase XIAP (Homo sapiens) (P98170 whole entry, looked up): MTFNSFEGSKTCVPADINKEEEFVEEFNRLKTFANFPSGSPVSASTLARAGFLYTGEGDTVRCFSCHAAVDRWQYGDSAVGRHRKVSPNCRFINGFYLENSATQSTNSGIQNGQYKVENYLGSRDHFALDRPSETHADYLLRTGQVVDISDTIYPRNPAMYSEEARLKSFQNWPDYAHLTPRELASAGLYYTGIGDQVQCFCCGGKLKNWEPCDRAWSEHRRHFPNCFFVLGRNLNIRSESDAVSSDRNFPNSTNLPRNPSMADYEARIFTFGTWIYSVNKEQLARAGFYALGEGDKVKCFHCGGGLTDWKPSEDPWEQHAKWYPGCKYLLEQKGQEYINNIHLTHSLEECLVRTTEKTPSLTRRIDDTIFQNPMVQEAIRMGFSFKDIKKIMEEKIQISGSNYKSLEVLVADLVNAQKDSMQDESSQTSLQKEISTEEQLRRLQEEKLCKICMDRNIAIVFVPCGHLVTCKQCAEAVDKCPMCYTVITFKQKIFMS

Chain of Dihydroorotate dehydrogenase (quinone), mitochondrial (Plasmodium falciparum (isolate 3D7)) (Q08210 whole entry, looked up): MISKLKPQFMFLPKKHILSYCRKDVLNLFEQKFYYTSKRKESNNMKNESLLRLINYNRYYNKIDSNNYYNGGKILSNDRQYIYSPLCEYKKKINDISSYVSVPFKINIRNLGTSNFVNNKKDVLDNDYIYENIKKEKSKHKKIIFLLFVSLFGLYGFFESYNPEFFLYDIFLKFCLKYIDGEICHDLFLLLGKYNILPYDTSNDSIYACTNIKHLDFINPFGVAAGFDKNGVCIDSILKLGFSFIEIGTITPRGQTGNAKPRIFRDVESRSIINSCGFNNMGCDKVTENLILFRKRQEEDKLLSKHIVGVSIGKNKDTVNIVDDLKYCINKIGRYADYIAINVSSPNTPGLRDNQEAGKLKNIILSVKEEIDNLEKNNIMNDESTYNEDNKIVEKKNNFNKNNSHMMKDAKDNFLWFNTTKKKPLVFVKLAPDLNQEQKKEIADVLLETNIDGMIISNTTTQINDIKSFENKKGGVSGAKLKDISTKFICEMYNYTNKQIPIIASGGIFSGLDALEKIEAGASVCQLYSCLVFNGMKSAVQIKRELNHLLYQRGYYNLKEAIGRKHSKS

For the compound `CN(C)CCCCCCNC(=O)[C@@H]1C[C@@H]2C(=O)N[C@@H](Cc3ccccc3)C(=O)N2[C@@H]1c1cccc(OCCO)c1`, the z-score in test [1] is -0.272; in test [2], -0.117 (inactive); in [3] it was -0.826 (inactive); in [5], -0.695 (inactive); in test [6] it was -0.704 (inactive); in [7], 0.25 (inactive). Moreover, the results for the z-score in test [8] and in test [9] were 0.0332 (inactive) and -0.592, respectively. Moreover, the figures for the composite z-score in [4] and in [10] were -0.562 (inactive) and 0.564, respectively.
With `Cn1c2c(c3ccccc31)C(=O)C1NC2C=CC1(C)C(=O)OCc1ccccc1` (stereo not given), the z-score in test [1] is 0.0885; in [2], 0.272 (inactive); in test [3], -1.35 (inactive); in test [5] it was -0.253 (inactive); in test [6], -0.128 (inactive); in [7], -1.33 (inactive). Besides, the results for the z-score in test [8] and in test [9] were -1.06 (inactive) and -1.2, respectively. Moreover, the composite z-score was -0.296 (inactive) in [4] and 0.0546 in test [10].
With `[N-]=[N+]=Nc1ccccc1[C@H]1OC(c2ccc(OCCCO)cc2)=N[C@@]1(CCS(=O)(=O)c1ccccc1)C(=O)N1CCOCC1`, the z-score in test [1] was -0.512; in [2], 0.917 (inactive); in test [3], -1.45 (inactive); in test [5] it was 1.75 (inactive); in test [6], 1.45 (inactive); in test [7], 0.713 (inactive). Also, the z-score in test [8] is 0.187 (inactive); in test [9] it was -1.33. Moreover, the composite z-score in [4] was 0.499 (inactive); in [10], 0.389.
Take `COc1ccc(C(=O)Nc2cccc(CN3C(=O)[C@@]4(O[C@@H](CC(=O)N5Cc6ccccc6C[C@H]5CO)[C@H]([Si](C)(C)c5ccc(OC)cc5)[C@H]4C)c4ccccc43)c2)cc1`: the z-score was -0.79 in test [1]; 0.147 (inactive) in test [2]; -3.05 (inactive) in [3]; 1.42 (inactive) in test [5]; 1.91 (inactive) in test [6]; 0.978 (inactive) in test [7]. For the same compound, the z-score in [8] is 0.621 (inactive); in test [9], -1.99. The composite z-score in test [4] was -4.98 (inactive); in test [10], -0.0525.
As for `O=C1C[C@@](C(=O)O)(c2ccc([N+](=O)[O-])cc2)[C@@H](c2ccc(CO)cc2I)N1CC12CC3CC(CC(C3)C1)C2`, the z-score in test [1] is -1.79; in [2] it was -4.78 (inactive); in test [3] it was -5.9 (inactive); in test [5], 1.34 (inactive); in [6], -0.326 (inactive); in test [7], -0.401 (inactive). Further, the figures for the z-score in test [8] and in [9] were -0.0671 (inactive) and -6, respectively. Also, the composite z-score is -1.49 (inactive) in test [4] and -0.17 in [10].
Regarding `O=C1OCC=C[C@H]2OC34C=CCN(Cc5ccccc5)C(=O)[C@H]3N(CCCO)C(=O)[C@@H]4[C@@H]12` (stereo not given in full), the z-score in [1] was 0.0395; in [2], -0.616 (inactive); in test [3], -0.0608 (inactive); in [5], -0.0963 (inactive); in test [6], 0.242 (inactive); in [7], -0.658 (inactive). Besides, the z-score in test [8] is 0.122 (inactive); in [9], -0.0906. Besides, the composite z-score in [4] is -1.55 (inactive); in test [10], 0.643.
Take `CN1C(=O)C2C=CC(C(O)C(c3ccccc3)c3ccccc3)N(Nc3ccccc3)C2C1=O` (stereo not given): the z-score in test [1] was -0.562; in test [2], -2.21 (inactive); in test [3], -0.978 (inactive); in [5], 1.16 (inactive); in test [6], -0.238 (inactive); in [7] it was -1.31 (inactive). The z-score was -1.38 (inactive) in test [8] and -1.2 in [9]. Also, the figures for the composite z-score in [4] and in [10] were 0.0016 (inactive) and 0.21, respectively.
As for `COC(=O)[C@@]1(Cc2ccc(OC)cc2)[C@H]2c3cc(C(=O)N(C)C)n(Cc4ccc(OC)c(OC)c4)c3C[C@H]2CN1C(=O)c1ccccc1`, the z-score in test [1] was -0.962; in [2], 2.46 (inactive); in test [3], -1.67 (inactive); in test [5] it was 0.964 (inactive); in test [6], 2.19 (inactive); in [7], -0.558 (inactive). Further, the z-score is 0.0309 (inactive) in [8] and -2.28 in [9]. The composite z-score was 0.697 (inactive) in test [4] and 0.124 in test [10].
As to `CO[C@H]1O[C@H](CO)[C@@H](OC(=O)Nc2ccc(C(F)(F)F)cc2)[C@H](OC(=O)Nc2ccccc2)[C@@H]1OC(=O)Nc1ccccc1`, the z-score in [1] was -0.5; in test [2], -0.332 (inactive); in test [3], -1.34 (inactive); in test [5], 0 (inactive); in [6], 0.0212 (inactive); in [7], 0.886 (inactive). Further, the z-score in test [8] is -0.053 (inactive); in [9] it was -0.771. The composite z-score in [4] was -0.798 (inactive); in test [10] it was 0.0468.
In the case of `CCN(CC)c1ccc(N2CC=CC34O[C@@H]5C=CCOC(=O)[C@@H]5[C@H]3C(=O)N(CCCCCO)[C@@H]4C2=O)cc1` (stereo not given in full), the z-score in [1] is 0.34; in [2], 0.0663 (inactive); in test [3], 1.08 (inactive); in [5], -0.193 (inactive); in test [6], -0.272 (inactive); in test [7], 0.831 (inactive). Besides, the results for the z-score in [8] and in test [9] were 0.349 (inactive) and 0.225, respectively. In addition, the values for the composite z-score in test [4] and in [10] were 0.618 (inactive) and 0.532, respectively.
On to `C=C(CCCC)/C(=C/C[C@H](OC(C)=O)c1ccc(CO)o1)c1cc(C(=O)OC)ccc1OC`, for which the z-score in test [1] is -0.577; in [2], -0.31 (inactive); in test [3], -0.871 (inactive); in test [5], 0.0842 (inactive); in test [6] it was 0.0837 (inactive); in [7] it was -0.729 (inactive). Also, the z-score was -0.776 (inactive) in [8] and -0.641 in test [9]. For the same compound, the composite z-score in test [4] is -2.01 (inactive); in test [10] it was -0.322.
`O=C1OCCC/C=C\[C@H]2OC34C=CCN(Cn5nnc6ccccc65)C(=O)[C@H]3N(CCCO)C(=O)[C@@H]4C12` (stereo not given in full): the z-score was 0.558 in [1]; 0.351 (inactive) in test [2]; 0.42 (inactive) in test [3]; 0.77 (inactive) in test [5]; -0.44 (inactive) in [6]; 0.339 (inactive) in [7]. In addition, the figures for the z-score in [8] and in test [9] were 0.0024 (inactive) and 0.702, respectively. Also, the figures for the composite z-score in test [4] and in test [10] were -0.0502 (inactive) and 0.301, respectively.
`COCCOC(=O)N1C(=O)[C@@]2(c3cc(C#CC4=CCCCC4)ccc31)[C@H](C(=O)N1CCN(c3ncccn3)CC1)[C@H]1C(=O)O[C@H](c3ccccc3)[C@H](c3ccccc3)N1[C@@H]2c1ccc(OCCO)cc1`: the z-score in [1] was 0.156; in test [2], 1.31 (inactive); in test [3], 0.162 (inactive); in [5] it was 3.13 (inactive); in test [6] it was 1.69 (inactive); in test [7] it was 0.208 (inactive). Moreover, the z-score in test [8] was -0.564 (inactive); in test [9], -0.147. The composite z-score in test [4] is -0.204 (inactive); in [10] it was -0.0389.
